Screens as filed in PubChem BioAssay.
HCMV antiviral – inhibitors of human cytomegalovirus. AID 1259415. activity change, negative = inhibition, % at 57.5 µM. 4.5% of 410,000 active. HFF cells, HCMV-luciferase reporter, 72 h; stronger effect = lower value; in the data active = activity change below about -60%; inconclusive = no clear call, values can overlap the other calls; inactive = above about -39%
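HFF cells seeded 16 h at 37C, treated with compounds, infected with luciferase-reporter HCMV at MOI 1 PFU/cell; luciferase read at 72 h post infection, normalized to buffer-only and Salinomycin controls.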
Lassa entry inh – inhibitors of Lassa virus binding or cell entry | Potency, µM (titrated, usually from 37.9 µM), for the others: top-dose activity change, negative = inhibition, actives largely listed as inhibitors | Lassa virus pseudotype entry inhibition, cell reporter | 1.2% of 300,000 active; calls by dose curve; tested in HEK293 cells; also: potency is read from the fitted curve at half-maximal effect; nearly all actives have a fitted effect of over 50% in size
VACV mCherry inh – vaccinia inhibition (mCherry reporter). Vaccinia virus mCherry reporter infection, fluorescence. Potency, µM (highest dose often 36.5 µM), for the others: at the top dose activity change, negative = inhibition, hits mostly inhibitors. 0.63% of 310,000 active; calls by dose curve; tested in A549 cells; also: potency is read from the fitted curve at half-maximal effect; nearly all actives have a fitted effect of over 35% in size
FMDV inh – foot and mouth disease virus antiviral activity. 1.2% of 410,000 active. AID 1159524. Potency, µM (highest dose often 57.9 µM), for inactives: top-dose activity change, negative = inhibition, hits mostly inhibitors. FMDV antiviral cell-based qHTS; calls by dose curve; tested in HEK293T cells; also: read-out not given here; potency is read from the fitted curve at half-maximal effect; nearly all actives have a fitted effect of over 45% in size
VACV Venus inh – inhibitors of vaccinia virus (Venus reporter); 0.46% of 330,000 active; Vaccinia virus Venus reporter expression, fluorescence; Potency, µM (highest dose often 36.5 µM), for the others: at the top dose activity change, negative = inhibition, actives largely listed as inhibitors; calls by dose curve; tested in A549 cells; also: potency is read from the fitted curve at half-maximal effect; nearly all actives have a fitted effect of over 30% in size
MARV entry inh – Marburg virus entry inhibition; AID 540276; Marburg virus pseudotyped entry inhibition, cell reporter; Potency, µM (highest dose often 37.8 µM), for inactives: top-dose activity change, negative = inhibition, most hits filed as inhibitors; 1.8% of 300,000 active; calls by dose curve; tested in HEK293 cells; also: potency is read from the fitted curve at half-maximal effect
Starred values were filed as active, the others as inactive; i = inactive; u = inconclusive; x = no result shown; + = active, no number; ! = repeats disagree; [ ] = another dose, or the depositor's remark. This is a sample that favours compounds with a hit; in the whole collection about 6.5% have one here. % is scaled to controls: 0 for no effect and ±100 for the full control effect.

SMILES	HCMV antiviral	Lassa entry inh	VACV mCherry inh	FMDV inh	VACV Venus inh	MARV entry inh
CC(C)=CCc1c2c(c3occ(-c4ccc(O)c(O)c4)c(=O)c3c1O)C=CC(C)(C)O2	-28.9	15.8µM*	10µM*	u	11.2µM*	u
COc1ccc(C(=O)O/N=C(\N)Cc2ccc(Cl)cc2)cc1OC	u	11.2µM*	x	u	u	u
COc1ccc(NC(=O)C(CC(C)C)NC(=O)C2CCCCC2)c(OC)c1 (stereo not given)	u	-9.2%[46.1 µM]	-1.4%	316µM*!	-7.7%	-8.5%[46.1 µM]
CCc1ccccc1NC(=O)Cn1c(C(=O)OC)cc2oc(C)cc21	-2.6	x	-7.9%	-0.6%	-5.9%	-23.7%[46.1 µM]
COc1ccccc1C1CN(CC(=O)N2CCC(C(O)c3ccccn3)CC2)Cc2ccccc2O1 (stereo not given)	x	x	-23.2%	1.6%	-15.3%	x
CCOc1ccc(NC(=O)c2ccc(F)c(S(=O)(=O)N(CC)Cc3ccccc3)c2)cc1	-97.2*	u	-43.5%	u	-38.8%	x
Oc1ccccc1N1CCN(C(=S)Nc2ccc(SC(F)F)cc2)CC1	u	5.01µM*	-18.8%	u	-14.8%	u
CS(=O)(=O)N1CCCc2cc(C(=O)Nc3cccc(C(F)(F)F)c3)ccc21	u	u	-11.7%[7.34 µM]	25.1µM*	-9.8%[7.34 µM]	-27.0%[46.1 µM]
O=C(NC1CCCCC1)O[C@H]1CC[C@@]23CCCN2C(=O)CCC[C@H]3[C@H]1Cc1ccccc1	-22.9	x	x	x	x	x
CC(C)(C)c1ccc(/C=C/C(=O)NC2=NCCS2)cc1	63.2	14.1µM*	x	-22.5%	-28.8%	-26.8%
OC1(c2cccc(C(F)(F)F)c2)CCN(c2ccc(-c3ccccc3)nn2)CC1	17.4	u	-7.3%	50.5%	-13.1%	12.6%
COc1ccc(/C=N/NC(=O)c2ccncc2)c(OC)c1	31.1	x	x	12.1%	x	x
CCCn1c(SCC(=O)NC(C)c2ccccc2)n[nH]c1=O (stereo not given)	-29.4	24.7%	-6.9%	-16.4%	6.7%	-16.7%
C[C@H]1[C@@H](NC(=O)Nc2ccc(C#N)cc2)CC[C@@]23CCCN2C(=O)CCC[C@@H]13	-20.4	x	x	x	x	x
COc1ccc(N(C(=O)CCl)C(C(=O)NCCc2ccccc2)c2cccs2)cc1 (stereo not given)	-100.3*	u	-20.8%	15.8µM*	u	u
NC(=S)N/N=C\c1ccccc1OCc1ccccc1	-26.0	-19.5%	u	-18.2%	2.51µM*	u
O=C(NOCc1ccccc1)OCc1ccccc1	46.5	x	-8.7%	66.9%	-11.7%	x
CC(C)(C)S(=O)(=O)N1C[C@@H]2CC(=O)C=C2[C@H]1CCO	5.2	x	x	x	x	x
N#CCCN1CCC(N)=NC1=NC#N	61.4	x	x	x	x	x
CC[C@H](C)[C@@H]1NC(=O)[C@@H](CC(C)C)NC(=O)[C@H](C(C)C)NC(=O)[C@H]2CSSC[C@H](NC1=O)C(=O)N2	-106.3*	x	5.01µM*	6.31µM*	4.47µM*	x
O=C(Nc1ccc(Br)cc1)c1ccc(F)c(S(=O)(=O)N2CCc3ccccc32)c1	-92.3*	u	-16.4%	u	u	x
COc1ccc(NC(=O)C2Cc3c(-c4cccc(F)c4)ccnc3O2)cc1 (stereo not given)	-81.4*	x	-24.4%	-14.7%	-14.1%	x
Cc1cc(C)cc(N2C(=O)NC(=O)/C(=C\C=C\c3ccco3)C2=O)c1	-98.8*	u	-3.9%	14.1µM*	21.8%	u
COc1ccc(OC)c(C2=NOC(C(=O)Nc3cc(C)nn3-c3ccccc3)C2)c1 (stereo not given)	3.3	-2.1%	+	-13.1%	u	-0.1%
Cc1ccc(OCC(=O)Nc2ccc(O)c(-c3nc4cc(C)c(C)cc4o3)c2)cc1	x	x	16.9%	x	-12.5%	x
SMILES	HCMV antiviral	Lassa entry inh	VACV mCherry inh	FMDV inh	VACV Venus inh	MARV entry inh
COC(=O)c1ccc(C(=O)NCC2Cc3cccc(-c4ccc(C(=O)OC)cn4)c3O2)cc1 (stereo not given)	x	x	-19.5%	9.5%	-19.1%	x
CCOC1=C2CN(S(=O)(=O)c3ccc(C)cc3)[C@H](c3ccc(CC)cc3)C[C@@H]2N(S(=O)(=O)c2ccc(C)cc2)[C@H](c2ccccc2)C1	-73.1*	x	13.4%	-24.2%	-22.6%	x
COc1ccc(-n2c(=O)c3ccccc3n(Cc3ccc(F)cc3Cl)c2=O)cc1OC	26.1	6.3%[46.1 µM]	-7.8%	-13.1%	-7.3%	-0.4%[46.1 µM]
CCCN1CNc2c(c(=O)[nH]c(=S)n2CCc2ccc(Cl)c(Cl)c2)C1	x	x	i	x	-13.5%	x
COc1ccc(OC)c(Nc2c3ccccc3nc3ccccc23)c1	-70.9*	u	u	u	u	6.31µM*
N/C(COc1cc(Cl)cc(Cl)c1)=N\O	-64.9*	5.5%	-9.0%	-11.3%	-7.3%	u
Cc1cc(Cn2cnc3c2C[C@@H](C(=O)O)N(C(=O)C(c2ccccc2)c2ccccc2)C3)ccc1N(C)C	x	x	x	-15.6%	x	x
O=C(C[n+]1cccc2cc(Cl)ccc21)c1ccc(Br)cc1	x	x	i	x	126.4%	x
O=c1cc(-c2ccccc2Br)[nH]c2ccccc12	-89.8*	x	x	x	x	x
Cc1cc(N2CC(C)OC(C)C2)nc2ccccc12 (stereo not given)	-80.4*	2.0%	-18.2%	0.0%	-18.5%	18.3%[46.1 µM]
O=C(NC(=S)Nc1ccccc1C(=O)O)c1cncc(Br)c1	8.8	13.7%	-3.9%	-1.7%	-4.6%	6.4%
O=C(NCCc1cccs1)c1ccc(Cl)cc1	-1.4	5.62µM*	-7.1%	-10.2%	-27.3%	u
CC(C)C(=O)Nc1ccc(/C=C2\C=Cc3ccccc32)cc1	x	x	35.2%	x	-8.5%	x
Cc1ccc2cccc(S(=O)(=O)N3CCCc4ccccc43)c2n1	-65.0*	x	x	-4.7%	x	x
Cn1cnc(S(=O)(=O)N2CCCC(c3cc(C(=O)Nc4ccc(F)c(Cl)c4)no3)C2)c1 (stereo not given)	-28.2	x	i	21.9%	-11.2%	x
Cc1ccc(/C=N/NC(=O)c2cc(C)oc2C)cc1	u	u	-26.5%	17.3%	-18.4%	10µM*
CCCCCCCCCCCC(=O)NC(C(=O)OCC)C(O)c1cccc([N+](=O)[O-])c1 (stereo not given)	16.4	u	-21.4%	u	-29.0%	11.2µM*
c1ccc2cc(N3CCCCC3)ccc2c1	-24.6	0.8%[46.1 µM]	u	33.5%	-14.3%	-8.7%[46.1 µM]
CCOc1ccc(C(C)(C)COCc2cccc(Oc3ccccc3)c2)cc1	-8.2	x	x	x	x	x
CCCCc1c(-c2ccccc2Br)ncn1CCc1ccccc1OC	-93.4*	x	-13.5%	u	-19.6%	x
COc1ccc(-n2nnnc2SCC(=O)c2ccc(O)c(O)c2)cc1	-24.1	-12.1%	x	-9.8%	x	-11.4%
CCOC(=O)CCN1C(=O)[C@H]2[C@H]3[C@H](O)[C@H](O)C/C(=N\OCC(C)C)[C@@H]3CC[C@H]2C1=O	x	x	x	x	x	-10.9%[14.2 µM]
